This note sets out measurements from PubChem BioAssay AID1259343 (VanderVen Lab, College of Veterinary Medicine, Cornell …, 2017).

Structures are written as SMILES. The whole screen tested about 6,200 compounds, of which about 2,900 (47%) were called active. So high a share suggests a set chosen from earlier hits. The list shows a part of the results. Values without a mark were called inactive. No stated cut-off is given here; in the data, active means inhibition above about 50%; inactive means the rest.

The assay is described as follows: Mycobacterium tuberculosis growth inhibition, primary screen (AID 1259343). As to conditions: inhibition: at 10 µM, stronger effect = higher value; outcome: 10 uM.
For `CN1CC(C(=O)Nc2ccc3nc(C4CC4)oc3c2)CC1=O` (stereo not drawn), the inhibition is -6.81%. Consider `N#Cc1ccc(OS(=O)(=O)c2cccc(F)c2)cc1`, for which the inhibition is 92.1% (active). Turning to `COc1cc(OC)nc(Nc2nc(C(N)Cc3ccc(Cl)cc3)cs2)n1` (stereo not drawn), the inhibition was 93.6% (active). On to `CCOC(=O)c1nn(-c2ccc(C)cc2)c(=O)cc1NC(=O)C1CCCC1`, for which the inhibition is -7.9%. Consider `O=C(NC1CC1)c1ccc(Oc2ccc(Br)cc2)nc1`, for which the inhibition is 16.1%. As for `COC(=O)c1ccc(-c2noc(CN3CCC(C(O)c4cccs4)CC3)n2)cc1` (stereo not drawn), the figure is 16.3%. On to `c1cc(-c2nc3cc(Oc4ccc5oc(-c6ccncc6)nc5c4)ccc3o2)ccn1`, for which the inhibition was 32.7%.

Take `CC(NCc1cc(=O)n2cc(Br)ccc2n1)c1cc(F)c(Cl)cc1Cl` (stereo not drawn): the inhibition is 27.6%. For `Cc1oc(-c2ccc(C(F)(F)F)cc2)nc1CN(C)CC1COc2ccccc2O1` (stereo not drawn), the inhibition was 53.7% (active). As for `O=c1ccc(-c2ccc(Cl)cc2)nn1Cc1ccccc1F`, the figure is 70.5% (active); as for `COc1ccc(-c2cc(C(=O)NC3CC3)c(C)n2-c2cccc(OC)c2)cc1`, -5.91%; as for `O=C(Nc1nccn1CC1CC1)c1cc(F)c(Cl)cc1Cl`, 94.8% (active). Next, `c1ccc2oc(-c3nnn(CC4CCCCO4)n3)cc2c1` (stereo not drawn): 91% (active); `C=CCN(Cc1ccc(Cl)s1)C(=O)CSc1nnc(-c2ccc(C)cc2)o1`: 21.2%; `Cc1cccc2nc(COc3ccc4ccccc4c3Br)cn12`: 41.5%. As for `NC(=O)C1CCN(C(=O)CCC2CCCC2)CC1`, the figure is -28.4%.

On to `O=C(NC(c1ccccc1)c1ccc2ccccc2n1)C1CCN(Cc2ccc(Oc3ccccc3)cc2)CC1` (stereo not drawn), for which the inhibition is 56.5% (active). As for `CC(C)=NNc1nc(Cl)c(C#N)c(Cl)c1Cl`, the figure is 102% (active); as for `COc1ccc(C(=O)NC2CC(C)(C)Cc3occc32)cc1` (stereo not drawn), -1.78%. As for `CCOC(=O)c1c(C)[nH]c(C(=O)CSc2ncn[nH]2)c1C`, the figure is -1.94%; as for `C=CCOc1ccc(C=C2N=C(c3ccccc3I)OC2=O)cc1OC`, -4.12%; as for `CCCCCCCCON1C(=O)C2C3C=CC(O3)C2C1=O` (stereo not drawn), 8.42%. Next, `CCNC(=O)c1cc(Oc2ccc(C)cc2Br)ccn1`: 89.2% (active).

As for `O=C(Cn1ncc(Cl)c(Cl)c1=O)c1cc(F)ccc1F`, the inhibition is -50.8%. Next, `Cc1cc(C)n(CC(O)COc2ccc3c(c2)CCC3)n1` (stereo not drawn): 70.7% (active). Next, `O=C(COc1ccc(Cl)cc1)NC1(c2ccccc2)CCC1`: 29.4%; `O=C(NCCOc1cc(N2CCCCC2)ncn1)Nc1ccccc1Cl`: 56% (active). Next, `S=c1nc(-c2ccc(Br)cc2)[nH][nH]1`: -31.4%; `CCOC(=O)NC(n1ccnc1)C(F)(F)C(F)(F)C(F)(F)C(F)F` (stereo not drawn): 15.8%; `COc1ccc(/C=C2\C=C(c3ccccc3)N(c3ccc4ccccc4c3)C2=O)cc1`: 74.9% (active). As for `COc1ccc(OCCCCOc2ccccc2OC)cc1`, the inhibition was 97.5% (active). Take `O=[N+]([O-])c1ccc(NN=C2CC3CC=CC23)c([N+](=O)[O-])c1` (stereo not drawn): the inhibition is 92% (active).

With `OCC1(Cc2ccccc2F)CCCN(Cc2nc(-c3ccccc3)cs2)C1` (stereo not drawn), the inhibition is 13.4%. `Fc1ccc(Br)cc1C1Nc2cccc3cccc(c23)N1`: the inhibition was 14.4%. Next, `COc1ccc(Nc2cccc3nonc23)cc1`: 60.3% (active); `O[C@@H]1CNCC[C@H]1CNCc1cccc(Oc2cccc(C(F)(F)F)c2)c1`: 9.4%. As for `COC(=O)C(C)Sc1ncnc2c1nnn2-c1ccc(OC)cc1` (stereo not drawn), the figure is 72.2% (active); as for `O=c1oc2ccccc2c(O)c1C(c1cncs1)c1c(O)c2ccccc2oc1=O`, -17.6%; as for `O=C(NCC1COc2ccccc2O1)C1Cc2cc(Cl)ccc2O1` (stereo not drawn), 67% (active). As for `Clc1cncc(Oc2ccc3c(C4CC4)noc3n2)c1`, the figure is 78.7% (active); as for `Nc1ccc(Oc2ccc(N)cc2)cc1`, -13.3%. For the compound `FC(F)(F)c1ccc(-c2cnnc(N3CCC(c4ccncc4)CC3)n2)cc1`, the inhibition is 37.4%. Next, `CCCCOc1cccc2c1CCN(CC)C2=O`: -1.17%; `CCOC(=O)C(C#N)=CNc1nc2c(s1)CC(C)CC2` (stereo not drawn): 23.7%; `CCc1cccc2c(C(=O)CSc3nnc(-c4cccnc4)o3)c[nH]c12`: 63.8% (active). Turning to `O=[N+]([O-])c1cnc(Nc2ccc(Cl)cc2)c([N+](=O)[O-])c1`, the inhibition is 58.3% (active).

For the compound `CCOc1ccccc1NC(=O)N1CCN(CCCOC(c2ccc(Cl)cc2)c2ccc(Cl)cc2)CC1`, the inhibition is 16.6%. As for `COc1ccc(N=C2SCCN2CC(=O)c2ccc(Cl)cc2)cc1`, the figure is -4.26%; as for `O=S(=O)(Nc1nc2ccccc2s1)c1ccccc1`, 57.6% (active); as for `CCCC(C)Nc1ncnc2sc3c(c12)CCC(C)C3` (stereo not drawn), 84.8% (active). On to `COc1cccc(CC(=O)N2CCOC(COc3ccc(Cl)c(C)c3)C2)c1` (stereo not drawn), for which the inhibition is 4.53%. As for `O=C(NCCc1ccc(Cl)s1)c1ccc(Cl)o1`, the figure is 79.6% (active). As for `Cc1cc(=O)[nH]c(-n2nc(C)cc2NC(=O)c2ccc(C(F)(F)F)cc2)n1`, the figure is 98.6% (active).

Take `COc1ccc(Cl)cc1C(=O)Nc1cc(C)nn1-c1nc2c(c(=O)[nH]1)CCC2`: the inhibition was 95.5% (active). In the case of `Cc1ccccc1C1(O)CCN(C(=O)CCC2CCCC2)C1` (stereo not drawn), the inhibition is 68% (active). Turning to `CN(C)c1ccc(C=Cc2ccc3c4ccccc4ccc3[n+]2-c2ccccc2)cc1`, the inhibition is -1.83%. In the case of `CN(Cc1ccc(Br)cc1)C(=O)Nc1ccc(F)c(F)c1F`, the inhibition is 44.5%. As for `CN(C)c1cccc(Nc2nccc3c2cc(-c2ccsc2)n3C)c1`, the figure is 63.8% (active); as for `CC(Nc1nc(-c2cccs2)nc2ccccc12)C1CCCO1` (stereo not drawn), -41.2%. Next, `Clc1cc(CSc2nnnn2C2CCCC2)cc2c1OCCO2`: -23.6%; `c1ccc2c(c1)C(=NC1CCCCC1)NC2=NC1CCCCC1`: 62.3% (active); `CC(=O)NCCC(=O)Nc1ccc(Oc2ccc(C#N)cc2)c(Cl)c1`: -2.79%. Consider `CC(C)(C)c1nc2sc3c(c2c(=O)o1)CCCC3`, for which the inhibition is 25.7%.

Take `Fc1ccccc1OCC1CCCN(Cc2nc(CC3CC3)no2)C1` (stereo not drawn): the inhibition was 19.6%.

As to `O=C(c1ccc(F)c(F)c1F)N1CCC(Cc2ccc(-n3cccc3)cc2)CC1`, the inhibition was 56.5% (active). In the case of `OCC1(CCc2ccccc2)CCCN(Cc2cc3ccccc3o2)C1` (stereo not drawn), the inhibition was 23.5%. In the case of `CCCCc1ccc(Nc2nnc(SCC(=O)NCC)s2)cc1`, the inhibition was 83.3% (active). Next, `Cc1ccc(COc2ccc3c(C4CC4)noc3n2)cc1F`: 94.2% (active); `CS(=O)(=O)c1ccc([C@@H](O)[C@@H](CO)NC(=O)C(Cl)Cl)cc1`: 44.5%. Consider `OCCC#Cc1ccc(CN2CCCC(Nc3ccccc3)C2)cc1` (stereo not drawn), for which the inhibition is 70.9% (active). As for `CCc1ccc(-c2ccc(=O)n(Cc3ccccc3C)n2)cc1`, the figure is 14.8%; as for `O=C1NC(=NC2CCCC2)SC1=Cc1cc2c(cc1Br)OCO2`, 63.1% (active); as for `O=C(c1cnn2cccnc12)N1CCOc2ccc(C(O)C(c3ccccc3)c3ccccc3)cc2C1` (stereo not drawn), -21.2%.

Turning to `Cc1cc2c(F)ccc(C)c2nc1N1CCC(O)(C(=O)O)CC1`, the inhibition was 86% (active). As for `O=C(NCCc1ccc(C(F)(F)F)cc1)C1=COCCO1`, the figure is 28.4%; as for `O=C1CCCCC1Sc1nnc(Nc2ccccc2)s1` (stereo not drawn), 6.48%; as for `COc1ccc(C2=NOC(CNCc3cccc(F)c3)C2)cc1` (stereo not drawn), 76.2% (active). For the compound `O=C(c1ccc(C(F)(F)F)c(F)c1)N1CCC(Cc2ccc(F)cc2)CC1`, the inhibition was 87% (active). As to `COc1cc(OC)c2c(OC)c(-c3ccc4c(c3)OCO4)c(=O)oc2c1`, the inhibition is 70.6% (active). Next, `CCOC(=O)C1(CCCc2ccccc2)CCN(C(=O)CC2=CCCCC2)CC1`: 16.7%; `CC(C)Oc1ccc2c(=O)cc(-c3ccccc3)oc2c1`: 58.7% (active); `Fc1ccc(CSc2ncnc3c2nnn3Cc2ccccc2F)cc1`: -32.2%.

As to `Fc1cc(F)cc(Oc2ccc3c(C4CC4)noc3n2)c1`, the inhibition is 95.3% (active).

Turning to `O=C(Nc1cccc(-c2cccc(F)c2)c1)C1CCN(CCCn2cccn2)CC1`, the inhibition was 89.5% (active). Take `Cc1cc(Br)cc(Cl)c1NC(=O)C1(C)CC1(Cl)Cl` (stereo not drawn): the inhibition was -15.4%.

As for `O=c1c(O)c(-c2ccc(O)c(O)c2)oc2cc(O)cc(O)c12`, the inhibition was 36.4%. As for `NC(Cc1ccc(C(F)(F)F)cc1)c1csc(Nc2ccccn2)n1` (stereo not drawn), the figure is 47%; as for `O=C(N=C1N=C2N=CC=CN2Cc2ccccc21)Nc1ccc(Cl)c(Cl)c1`, 88% (active). As for `Brc1ccc(-c2ccc(CN3CCNCC3)s2)cc1`, the figure is 73.8% (active); as for `O=[N+]([O-])c1cnc(Nc2ccccc2O)c([N+](=O)[O-])c1`, 26.1%; as for `Cc1ccc(C)c2sc(OC3CCN(S(=O)(=O)c4cccnc4)CC3)nc12`, 31.8%. Next, `O=C(c1ccc(Cl)cc1)C1CCCN(Cc2cccc3cnccc23)C1` (stereo not drawn): -4.04%. Regarding `COc1cc(-c2ccc(=O)n(Cc3ccccc3C)n2)cc(OC)c1OC`, the inhibition entry was “inactive”.

`NC(=O)c1ccc(CN2CCCc3cc(F)cc(F)c32)cc1`: the inhibition is 17.5%.

In the case of `CC1CCCN(S(=O)(=O)NCc2ccccc2Cl)C1` (stereo not drawn), the inhibition was -12.8%.

For the compound `Oc1c(C(c2ccc(Br)cc2)N2CCCC2)cc(Cl)c2cccnc12` (stereo not drawn), the inhibition was 10.6%.

Consider `Cc1cc(C(=O)N2CC=C(c3ccc(O)cc3)CC2)c(C)o1`, for which the inhibition was 15.5%. In the case of `COc1ccc(OC)c(Nc2nc(Cl)nc(Nc3cc(OC)ccc3OC)n2)c1`, the inhibition is 1.76%. As for `COc1ccc(-c2nc3ccccc3c(=O)o2)cc1[N+](=O)[O-]`, the figure is 83.1% (active). As for `CC1(C(=O)Nc2nc(-c3cccc(Cl)c3)ns2)CCOCC1`, the figure is 89.4% (active); as for `CN(Cc1ccc2nsnc2c1)Cc1nc(Cc2ccccc2Cl)no1`, 31.6%.

As for `Cc1ccc(-c2nc(C)sc2CC(=O)NC(C)C2CC2)cc1` (stereo not drawn), the inhibition was 33.3%. Next, `COC(=O)c1ccc(OCCCCOc2ccccc2OC)cc1`: 80.9% (active); `O=C(c1cc(F)ccc1F)C1CCCN(Cc2cccc3cnccc23)C1` (stereo not drawn): “inactive”. Next, `Cc1ccc(-c2nnn(CC(=O)N3CCCCCC3)n2)cc1`: 15.3%; `O=c1[nH]c2sc3c(c2c2ncnn12)CCCC3`: -17.8%.

On to `COCc1nc(N2CCNCC2)c2c3c(sc2n1)CCCC3`, for which the inhibition is 94.1% (active). As for `O=C(CCNc1ccc(Cc2ccncc2)cc1)c1ccc2c(c1)OCO2`, the inhibition is 84.6% (active).
